Target: IGFBP7
Test: pooled miR-30 sensor sort-seq; sequence = guide strand
Settings: shRNA
Also: reference of the scale not given here.

Sequence | sensor-assay potency score (higher = more potent)
TTATTTTGTATTTCTCTGTGTA | 0.738
TTGCACACGCACACGCCGCTTA | -0.533
TCCATGACTACTTTTAACCATG | -1.58
TTTATTTTGTATTTCTCTGTGT | 0.392
TATGGAAGGACCTTGCTCGCAG | 0.0924
TATTTCTCTGTGTAAAACCAGT | -0.876
ATATTCTCCAGCATCTTCCTTA | 0.0623
TAGAGGAGATACCAGCACCCAG | -1.77
TAGTCTTGATGTGTGATCTTTA | -0.24
TGTCCTTTGAACTCCATAGTGA | -0.0168
TTTTTGCTGATGCTGAAGCCTG | -1.34
TATAACTAAAGTGTTAGTGGAT | 0.0715

Target: IGLL1
Test: as above
Settings: shRNA

Sequence | sensor-assay potency score (higher = more potent)
TTGTTGTTGCTCTGTTTGGAGG | -1.19
TGGACCGGCTGCTTCCTCCAGG | -1.11
TAGCCTTGTTGGCTTGGAGCTC | -0.995
TGAGACACACCAGTGTAGCCTT | 0.221
TCAGGTAGCTGCTGGCCGCGTA | -0.554
TACTTGTTGTTGCTCTGTTTGG | -0.977
TCACCGTCAAGATTCCCGGATA | -1.01
AGACACACCAGTGTAGCCTTGT | -0.487
TGCTCTGCGATGCAGCTGTTGG | -1.49
TGCAGCTGTTGGGCGCAGCAGG | -1.51
TACCACGGCCAGACCCAGCAGC | -0.916
TTGGGCTGACTTAAAACGGTGA | -0.209
